The values that follow come from PubChem BioAssay AID720582 (The Scripps Research Institute Molecular Screening Center, 2013).

Hit rate of the full screen: of about 370,000 compounds, about 2,300 (0.62%) were called active.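 Rule for the calls: active = inhibition above a per-campaign cutoff equal to the mean of compounds falling between control-based bounds plus 3 SD (cut at about 20% in these data); inactive = the rest.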 The entries come from a sample that favours actives as a whole.

The target of this test is Disintegrin and metalloproteinase domain-containing protein 10 (Homo sapiens) (UniProt O14672). In words: blockers of ADAM10 peptide cleavage – biochemical, QFRET, HTS, primary screen (AID 720582).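 Note: 0% = DMSO wells while the 100% control is not disclosed.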 The following applies: recombinant ADAM10, EDANS/DABCYL FRET peptide cleavage, 3 h; at 7 µM; stronger effect = higher value.
Sequence of Disintegrin and metalloproteinase domain-containing protein 10 (Homo sapiens) (O14672 214-748 limits assumed): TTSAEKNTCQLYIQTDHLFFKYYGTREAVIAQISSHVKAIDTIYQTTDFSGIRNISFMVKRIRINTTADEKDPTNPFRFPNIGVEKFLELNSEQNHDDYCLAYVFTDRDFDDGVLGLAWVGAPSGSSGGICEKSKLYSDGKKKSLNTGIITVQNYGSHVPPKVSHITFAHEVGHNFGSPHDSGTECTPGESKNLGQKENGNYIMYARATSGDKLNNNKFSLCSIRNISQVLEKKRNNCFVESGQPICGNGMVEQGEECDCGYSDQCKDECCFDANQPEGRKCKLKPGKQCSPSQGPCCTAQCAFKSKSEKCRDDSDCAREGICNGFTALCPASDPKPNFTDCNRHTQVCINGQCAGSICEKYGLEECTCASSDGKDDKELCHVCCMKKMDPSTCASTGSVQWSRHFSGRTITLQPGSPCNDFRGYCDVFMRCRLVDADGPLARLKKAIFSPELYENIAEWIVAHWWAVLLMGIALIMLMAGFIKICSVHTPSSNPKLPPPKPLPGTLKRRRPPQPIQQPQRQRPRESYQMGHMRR
One may read the inhibition as the change of the read-out against control, counted positive when it falls. Regarding `O=C(CCCCCN1C(=O)C2C3C=CC(C3)C2C1=O)Nc1ccccc1` (configuration not stated), the inhibition is 1.21% (inactive).
The value for `CCCCNC(=O)C[C@H]1C[C@@]2(C(=O)OC)C(=C[C@H](COCc3ccccc3)O[C@@H]2C)N(Cc2ccc(Cl)cc2Cl)C1=O` was 9.41% (inactive); that for `COc1ccccc1CC1(C)C(=O)Nc2ccc(OC(F)(F)F)cc21` (configuration not stated) was 22.6% (active).
Regarding `O=C(/C=C/c1ccc(F)cc1)NC(=S)NNC(=O)c1cccnc1`, the inhibition was 22.8% (active).
The value for `CC1CCN(c2ccc(C(=O)O)cc2NS(=O)(=O)c2ccc(Br)s2)CC1` was -0.83% (inactive); that for `CCOC(=O)C1CCN(C(=O)C(C)(C)NC(=O)Nc2ccccc2Cl)CC1` was -4.18% (inactive); that for `COc1ccccc1C(=O)CSc1nnc(-c2ccccn2)n1-c1ccccc1` was -1.9% (inactive).
The value for `Cc1cc(C)cc(NS(=O)(=O)c2ccc(Oc3ncc(C(F)(F)F)cc3Cl)cc2)c1` was 24% (active).
`CC(C)(C)OC(=O)NCCCCCNC(=O)c1[nH]cnc1C(=O)Nc1nccs1`: the inhibition was -0.11% (inactive).
As for `Cc1csc(NC(=S)Nc2cccc(Cl)c2)n1`, the inhibition was 23.1% (active).
The value for `NS(=O)(=O)c1ccc(NC(=S)NC(=O)c2cccnc2)cc1` was -8.74% (inactive).
The value for `Cc1ccc(OCc2nc(C#N)c(N3CCCC3)o2)cc1` was -0.05% (inactive); that for `Cc1ccc(-c2nc(C3CCCN(S(=O)(=O)c4ccc(Br)s4)C3)no2)cc1` (configuration not stated) was -6.94% (inactive); that for `CC(C)CNc1cccc2c1S(=O)(=O)N(Cc1cn(Cc3ccc(Cl)cc3)nn1)Cc1ccccc1O2` was -29.6% (inactive).
The value for `O=C(NCC1COc2ccccc2O1)c1ccc(NC(=O)c2cc(F)ccc2F)cc1` (configuration not stated) was -8.24% (inactive).
Turning to `O=C(NCCC1=CCCCC1)C1CCN(S(=O)(=O)c2ccc(Cl)s2)CC1`, the inhibition was -5.18% (inactive).
The value for `COC(=O)[C@]12C[C@H](CC(=O)NCc3ccccc3)C(=O)N(Cc3ccccc3)C1=C[C@H](COCc1ccccc1)O[C@@H]2C` was 6.96% (inactive); that for `O=C1[C@H]2[C@@H](c3ccc(C(F)(F)F)cc3)N[C@]3(CCCN(Cc4ccc(Cl)cc4)C3=O)[C@H]2C(=O)N1Cc1ccccc1` was 17.5% (inactive).
The value for `CC(C)Oc1ccc(CC(=O)NNC(=S)Nc2ccc(Br)cc2)cc1` was 23.5% (active); that for `NS(=O)(=O)c1ccc(CCNC(=O)c2ccc(Cl)cc2[N+](=O)[O-])cc1` was -0.8% (inactive); that for `O=C(Nc1cc(F)cc(F)c1)OC1CCC12CCC(c1ccccc1)CC2` (configuration not stated) was 7.13% (inactive).
The value for `Cc1ccc(C)c(NC(=O)NNC(=O)c2ccc3ccccc3c2O)c1` was -78.3% (inactive).
Consider `COc1ccc(C2=NN(C(=O)CSc3nc(=O)n4ccc(C)cc4n3)C(c3ccc(C)cc3)C2)cc1` (configuration not stated), for which the inhibition was -4.74% (inactive).
The value for `Cc1cc(Nc2ccccc2)n(C(=O)c2ccc(N)cc2)n1` was 21.3% (active); that for `CCN(c1ccc(NC(=O)COC(=O)CCc2nc3ccccc3n2-c2ccccc2)cc1)C(C)C` was 15.2% (inactive).
With `O=C(OCC(O)C(O)COC(=O)c1ccccc1)c1ccccc1` (configuration not stated), the inhibition was -1.65% (inactive).
As for `Cc1cc(C)cc(NC(=O)N2CCC(N(C)CCC(C)C)CC2)c1`, the inhibition was 3.06% (inactive).
As to `CC(=O)Nc1ccc(N2C(=O)C3C4CC(=O)C(c5ccccc54)C3C2=O)cc1` (configuration not stated), the inhibition is -0.65% (inactive).
As for `CC(NCc1ccco1)C(=O)N1CCCCC1` (configuration not stated), the inhibition was -0.25% (inactive).
The value for `CSc1ccc(C=Nn2c(-c3ccc(F)cc3)n[nH]c2=S)cc1` was -11.4% (inactive); that for `O=C(NCCc1ccc(Cl)cc1Cl)c1cc([N+](=O)[O-])c[nH]c1=O` was 20.1% (active); that for `CCc1ccc2c(c1)NC(=O)C2(C)Cc1ccc(OC(F)(F)F)cc1` (configuration not stated) was 14.9% (inactive).
The value for `N#Cc1cccc(C(=O)NCC2CCN(C(=O)C(=O)c3cc4ccccc4o3)CC2)c1` was 1.47% (inactive).
The value for `CC(C)c1ccc(S(=O)(=O)NC2CCCC2)cc1` was -3.8% (inactive); that for `O=C(CC(O)(C(F)(F)F)C(F)(F)F)Nc1ccc(Cl)c(Cl)c1` was 23.7% (active).
`Cc1cc(C)cc(NC(=S)NCCc2c[nH]c3ccccc23)c1`: the inhibition is 28.5% (active).
The value for `C=CC[C@@H](Cc1ccc(F)cc1)C(=O)OC[C@H]1CCCN1C(=O)[C@H](CC=C)CC(=O)N(CCO)Cc1ccccc1` was -2.18% (inactive); that for `COC(CNC(=O)[C@H](Cc1ccccc1)NC1(C(=O)NC2CCCCC2)CCCCC1)OC` was 4.93% (inactive); that for `CC(C)C(C#CC1CC1)N(Cc1ccc2c(c1)OCO2)C(N)=NC(=O)/C=C/c1cccc(C(F)(F)F)c1` (configuration not stated) was -4.29% (inactive).
For `CN(C)c1ccc(NC(=O)NC2CCCCN(Cc3ccc(Cl)cc3)C2=O)cc1` (configuration not stated), the inhibition is 8.78% (inactive).
For `COc1ccc(Cl)cc1NC(=O)CN(C)C(=O)CCCc1c[nH]c2ccccc12`, the inhibition was 56.1% (active).
For `COC(=O)[C@]12C[C@H](CC(=O)NCc3cccs3)C(=O)N(CCc3ccc(OC)c(OC)c3)C1=C[C@H](C(C)C)O[C@@H]2C1CC1`, the inhibition was -6.09% (inactive).
Consider `O=C(c1cccs1)n1nc(NCc2ccccc2)nc1NCc1ccccc1`, for which the inhibition was -4.16% (inactive).
The value for `O=C(CCNC(=O)c1ccc([N+](=O)[O-])cc1)Nc1ccccc1N1CCOCC1` was 1.54% (inactive).
The value for `COc1cc(Cl)cc(C2NC(=O)NC(C)=C2C(=O)NCc2ccccc2)c1O` (configuration not stated) was -4.94% (inactive).
The value for `S=c1[nH]ccn1-c1ccc(Cl)cc1` was -2.53% (inactive); that for `CCC(C(=O)Nc1ccc(C(C)C)cc1)c1ccccc1` (configuration not stated) was 5.96% (inactive); that for `O=C1NC(Nc2nc3ccccc3s2)(C(F)(F)F)C(=O)N1C1CCCCC1` (configuration not stated) was 21% (active).
For the compound `NC(c1csc(NC(=O)Nc2ccccc2Oc2ccccc2)n1)c1ccccc1Cl` (configuration not stated), the inhibition is -3.13% (inactive).
On to `CC1Cc2ccccc2N1C(=O)CSc1nc2ccccc2o1` (configuration not stated), for which the inhibition was 3.31% (inactive).
The value for `CC(C)(C)NC(=O)C(c1cccnc1)N(C(=O)c1cnco1)c1ccc(C(C)(C)C)cc1` (configuration not stated) was -5.34% (inactive); that for `CCOC(=O)[C@]12CCCCC/C=C\1N(Cc1ccc(OC)cc1)C(=O)[C@H]2CC(=O)NCCCN1CCCC1=O` was -0.03% (inactive).
Take `Cc1ccc(CN2CCCCC(NC(=O)C3CCCCC3)C2=O)cc1` (configuration not stated): the inhibition is -0.65% (inactive).
The value for `COc1ccccc1NS(=O)(=O)c1ccc(C)c(C(=O)NNC(=O)c2csc(N3CCOCC3)n2)c1` was 8.51% (inactive); that for `O=C(Oc1cccc(N2C(=O)C3C4c5ccccc5C(c5ccccc54)C3C2=O)c1)c1ccco1` (configuration not stated) was 20.3% (active).
The value for `CC(C)N1CCCCC(NC(=O)c2ccc3ccccc3c2)C1=O` (configuration not stated) was -1.93% (inactive).
For the compound `Clc1ccc(-n2c(SC/C=C/c3ccccc3)nnc2-c2ccco2)cc1`, the inhibition is 15.1% (inactive).
The value for `COc1cccc(CNC(C)C(=O)Nc2ccc(S(=O)(=O)N3CCCC3)cc2)c1` (configuration not stated) was -0.95% (inactive); that for `Oc1oc(-c2ccccc2Br)nc1/C=N/c1ccccn1` was -33.4% (inactive).
The value for `CC(C)(C)N1C(=O)[C@H]2[C@@H](c3ccc(Br)cc3)N3C(=O)N(c4cccc(Cl)c4)C(=O)[C@@]3(C)[C@H]2C1=O` was 33.8% (active).
The value for `CCCCN1CCN(C(=O)c2ccc3c(c2)NC(=O)C(C)(C)O3)CC1` was 2.07% (inactive).
Turning to `COc1ccc(/C=C/C(=O)OCC(=O)N2CCN(S(=O)(=O)c3ccc(C)cc3C)CC2)cc1OC`, the inhibition was -21.9% (inactive).
The value for `O=C(COC(=O)CCCSc1nc2ccccc2[nH]1)Nc1ccc(Oc2ccccc2)cc1` was 23.7% (active); that for `CN(C)CC(=O)N[C@@H]1C[C@@H]2O[C@H](CO)CC[C@@H]2O[C@@H]1CCc1ccc(C#Cc2ccccc2)cc1` was 7.99% (inactive); that for `CCOc1ccc(/C=N/NC(=O)C(C)Sc2ccccn2)cc1OCC` (configuration not stated) was -1% (inactive).
The value for `Cc1cc(NS(=O)(=O)c2ccc(NC(=O)CSc3nnc(-c4ccc(C(C)(C)C)cc4)n3Cc3ccco3)cc2)nc(C)n1` was 5.55% (inactive); that for `CCOc1ccc(Nc2oc(Cc3ccccc3)nc2C#N)cc1` was 23.6% (active); that for `COC(=O)N(NC(=O)C(O)(C(C)C)C(C)C)c1ccccc1` was -0.6% (inactive).
Consider `COC(=O)c1ccccc1Sc1c(/C=N/OCc2ccc(Cl)cc2)c(C(F)(F)F)nn1C`, for which the inhibition is -2.32% (inactive).
With `CCCCC(=O)NNC(=S)NC(=O)C(c1ccccc1)c1ccccc1`, the inhibition was 7.07% (inactive).
Consider `COCC(=O)N[C@@H]1C[C@@H]2O[C@@H](CO)CC[C@@H]2O[C@@H]1CCc1ccc(-c2ccccc2)cc1`, for which the inhibition is 4.87% (inactive).
The value for `COCc1ccc(C(=O)N2CCc3c([nH]c4ccccc34)C2c2ccccn2)s1` (configuration not stated) was 9.76% (inactive).
The value for `CC(C)(C)OC(=O)CNC(=O)c1[nH]cnc1C(=O)N[C@@H](Cc1ccccc1)C(=O)OCc1ccccc1` was 27% (active); that for `CC(C)(C)OC(=O)NCc1cc(F)ccc1/C=C/S(=O)(=O)NCCc1ccccc1` was 11.5% (inactive); that for `Cc1ccc(Cn2cc(COC(=O)N(C)Cc3ccccc3)nn2)cc1` was -0.56% (inactive).
The value for `CCOC(=O)[C@]12CCCC=C1N(Cc1ccc(OC)cc1)C(=O)[C@@H]2CC(=O)N1CCOCC1` was 0.19% (inactive); that for `COc1ccc(Cl)cc1NC(=O)COC(=O)C(CC(C)C)N1C(=O)C2CC=CCC2C1=O` (configuration not stated) was 28% (active).
Take `CCOC(=O)N1CCN(C(=O)C[C@@H]2C(=O)N(CCc3ccc(Cl)cc3)C3=CCCC[C@]32C(=O)OCC)CC1`: the inhibition was 1.06% (inactive).
The value for `CCOc1ccc(-n2c(SCC(=O)Nc3cc(C)c(NC(=O)c4ccccc4)cc3OC)nnc2-c2cccs2)cc1` was 17.4% (inactive); that for `N#Cc1cccc(NC(=O)C2CCCN(C(=O)c3ccc(Cl)cc3)C2)c1` (configuration not stated) was -3.16% (inactive); that for `CCN1C(=O)[C@H]2[C@@H](c3ccc(C(F)(F)F)cc3)N[C@]3(CCCN(Cc4ccc(Br)cc4)C3=O)[C@H]2C1=O` was 2.63% (inactive).
Regarding `O=S(=O)(Nc1ccc(Oc2ncccn2)c(Cl)c1)c1ccc(F)cc1`, the inhibition was 7.14% (inactive).
The value for `O=C(CSc1nnc(-c2ccccc2)n1Cc1ccco1)Nc1ccccc1-c1ccccc1` was 15% (inactive); that for `COc1cccc(C2=CC(=O)C[C@H](c3ccc(OC)c(OC)c3)C2)c1` was 1.42% (inactive).
The value for `Cc1[nH]c2ccccc2c1C(=O)COC(=O)c1c(-c2ccccc2)noc1C` was 24.7% (active); that for `COc1cc(C(=S)NCc2ccccc2)cc(Br)c1O` was 10.6% (inactive).
The value for `O=C(C1CCCN1S(=O)(=O)c1ccccc1)N1CCc2ccccc2C1` (configuration not stated) was 5.1% (inactive).
